According to PubChem BioAssay AID934 (National Center for Advancing Translational Sciences (NCATS), 2007):
Records with an inconclusive call do not appear. Entries that show only a call come without a potency. Activity calls are given as the source filed them. Calls come from the whole dose curve; as a rule, active = well fitted activation curve with a large enough effect; inconclusive = small, poorly fitted or top-dose-only effect; inactive = flat fitted curve, though single readings scatter.

experiment: Parental Cell Counter Screen for Stat Signaling Pathway Assay; details: ME-180 (cervical carcinoma) parental cells, blue fluorescence artefact counter-screen; series mostly up to 38.3 µM
Excerpt: NIH Molecular Libraries Screening Centers Network [MLSCN] NIH Chemical Genomics Center [NCGC] MLSCN Grant: None NCGC Assay Overview: This assay is a counter screen for the Stat signaling pathway assay (PubChem AID 446). The Stat assay is cell-based and measures Interleukin 6 (IL-6) mediated modulation of a beta-lactamase reporter gene controlled by a STAT inducible element (SIE-bla cells, Invitrogen). IL-6 is a cytokine that signals via the JAK/STAT pathway and is implicated in cancer and inflammation. […] Compounds active in the parental ME-180 cells are likely fluorescent.
NCGC Assay Protocol Summary: Cells were trypsinized, washed in assay medium (AM, OPTI MEM with 0.5% fetal bovine serum, 0.1 mM nonessential amino acids, 1 mM sodium pyruvate, 10mM HEPES pH 7.3, 100U/ml penicillin, and 100 ug/ml streptomycin) and suspended at […] in AM. Approximately 2500 cells in 5 uL/well was dispensed into 1536-well plates and the cells were incubated overnight at 37 C. 23 nL of compound were delivered by a pin tool and 1 uL of IL-6 (40 pM final concentration in AM) was added. After plates were incubated at 37 C for 5 hrs, 1uL of detector mix (LiveBLAzerTM, Invitrogen) was added, the plates incubated at room temperature for 2.5 hrs, and fluorescence intensity at 460 and 530 nm emissions was measured at 405 nm excitation by an Envision (Perkin Elmer).

| Structure (SMILES) | Potency |
| --- | --- |
| COc1cc(-c2nn3c(COc4ccccc4)nnc3s2)cc(OC)c1OC | inactive |
| CN(C)CCCN=c1c2ccccc2n(C)c2[nH]c(=O)n(C)c(=O)c12 | inactive |
| CCC(=O)Oc1oc(-c2ccccc2)nc1C=Nc1ccccc1OC | inactive |
| CN1CCc2c(sc3ncn4nc(-c5ccccc5O)nc4c23)C1 | 31.6 µM (active) |
| Fc1ccc2[nH]c3c(N4CCN(Cc5ccc6c(c5)OCO6)CC4)ncnc3c2c1 | inactive |
| OC[C@@H]1CCC[C@H](n2cnc3c(=S)nc[nH]c32)O1 | inactive |
| CCN(CC)CCN1C(=O)c2cccc3cc(N)cc(c23)C1=O | inactive |
| O=C1CC(N(O)C2CC(=O)N(Cc3ccccc3)C2=O)C(=O)N1Cc1ccccc1 (stereo not given) | inactive |
| ClC(Br)=C(n1cnc2ccccc21)n1cnc2ccccc21 | inactive |
| NS(=O)(=O)c1ccc(N=Nc2cc3ccccc3c(C(=O)O)c2O)cc1 | inactive |
| C=CCNC(=O)C(C#N)c1nc2ccccc2nc1N1CCCCCC1 (stereo not given) | 15.8 µM (active) |
| CCCCSc1nc(N)c(C#N)c(-c2cccs2)c1C#N | inactive |
| CC(C)(C)c1nnc2sc(SCC(=O)c3ccccc3)nn2c1=O | inactive |
| C=C1C(=O)O[C@@H]2[C@@H]1CC/C(C)=C\CC[C@@]1(C)O[C@H]21 | inactive |
| CCN(CC)CCNc1ccc(CO)c2sc3ccccc3c(=O)c12 | inactive |
| O=C(O)c1c(Br)c(Br)c(Br)c(Br)c1C1c2ccc(O)cc2Oc2cc(O)ccc21 | inactive |
| Cc1ccccc1CNc1ncnc2c1ncn2[C@@H]1O[C@@H](CO)[C@H](O)[C@@H]1O | inactive |
| O=C(Oc1oc(-c2ccco2)nc1C=Nc1ccccc1)c1ccoc1 | inactive |
| C=CCn1c(SCC(=O)c2ccc(NS(=O)(=O)c3ccccc3)cc2)nnc1-c1cccs1 | inactive |
| Nc1ncnc2c1ncn2[C@@H]1O[C@H](COP(=O)(O)O)[C@@H](O)[C@@H]1O | inactive |

| Structure (SMILES) | Potency |
| --- | --- |
| Cn1c(N2CCN(c3ccccn3)CC2)nc2c1c(=O)n(Cc1ccc(Cl)cc1)c(=O)n2C | inactive |
| CCOC(=O)CSc1nnc2n(Cc3ccccc3)c(=O)c3c4c(sc3n12)CCC4 | inactive |
| NCCSc1nc2ccccc2s1 | inactive |
| CC(C)(C)C1CCC2(CC1)C(C#N)=C(SCC(=O)Nc1ccccc1)NC(=O)C2C#N (stereo not given) | inactive |
| CCOC(=O)N1CCC(=C2c3ccc(Cl)cc3CCc3cccnc32)CC1 | inactive |
| CCNC(=O)c1cc2c(=O)n3cccc(C)c3nc2n(CCc2ccccc2)c1=N | 12.6 µM (active) |
| CCc1cc2c(=O)c(-c3nc4ccccc4[nH]3)coc2cc1OC(=O)N1CCOCC1 | 12.6 µM (active) |
| C[n+]1cc2c3c(ccc2c2ccc4cc5c(cc4c21)OCO5)OCO3 | 10 µM (active) |
| Cc1ccc(S(=O)(=O)N2CCN(c3nc(C(C)C)c4c(c3C#N)CC(C)(C)OC4)CC2)cc1 | inactive |
| CCOC(=O)CCc1c(C)c(C#N)c2[nH]c3ccccc3n2c1=O | inactive |
| COc1ccc(-c2nn3c(COc4ccccc4)nnc3s2)cc1OC | inactive |
| O=C1Nc2ccc(I)cc2/C1=C/c1cc(Br)c(O)c(Br)c1 | inactive |
| Cc1cc(=O)oc2c(CN3CCCCC3)c(O)c(Cl)cc12 | 10 µM (active) |
| COc1ccc2[nH]c3c(N4CCN(Cc5ccc6c(c5)OCO6)CC4)ncnc3c2c1 | inactive |
| O=c1c(O)c(-c2ccc(O)c(O)c2)oc2cc(O)cc(O)c12 | inactive |
| Clc1ccc(-c2nnc3sc(Cc4cccs4)nn23)cc1 | inactive |
| Cn1c(NCc2ccccc2)nc2c1c(=O)n(Cc1ccc(Br)cc1)c(=O)n2C | inactive |
| CCCCc1nc(NCCNC(=O)c2ccco2)c(C#N)c2c1CSC(C)(C)C2 | inactive |
| O=c1c(O)c(-c2ccc(O)cc2)oc2cc(O)ccc12 | inactive |
| COc1ccc(C(=O)CCN(C)C)c2ccccc12 | inactive |
